PubChem BioAssay AID588335 (The Scripps Research Institute Molecular Screening Center, 2011)
Out of some 360,000 compounds screened, about 4,500 (1.2%) were called active. The full list was thinned out, with actives kept by preference. Unmarked numbers belong to inactive results. Rule as the data show it: active = inhibition above about 30%; inactive = the rest.

Experiment: GDH-TPI coupling enzyme inhibitors, primary screen, artefact control for M. tuberculosis FBA inhibitor project, biochemical, absorbance, full deck (AID 588335);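 also: 0% = DMSO wells and 100% = wells lacking the enzyme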
Details: GDH-TPI coupled enzyme counterscreen, NADH absorbance; at 4.8 µM; hits give high values

Row | SMILES | inhibition
1 | CC(C)c1cc(C(=O)N/N=C/C(Br)=C/c2ccccc2)n[nH]1 | 36.9% (active)
2 | O=C(Oc1cccc(NC2=NS(=O)(=O)c3ccccc32)c1)c1ccncc1 | 0.95%
3 | Cc1[nH]c(=O)c(C(=O)/C=C/c2ccccc2)c2c1CCCC2 | 12.9%
4 | O=[N+]([O-])c1ccc2oc(-c3cccc(O)c3)nc2c1 | 15.8%
5 | Cc1cccc(C)c1NC(=S)N(Cc1cccnc1)Cc1ccccc1Cl | 0.63%
6 | COc1ccc(/C=N/n2nnnc2N)cc1OC | 21.5%
7 | Cc1ccccc1-n1cc(CNC(=O)CC2C(=O)NCCN2C/C=C/c2ccccc2)cn1 (stereo unspecified) | -1.22%
8 | CCOc1nc(OCC)nc(-n2cc(-c3ccccc3)nn2)n1 | -5.88%
9 | CC(C)CNC(=O)C(=O)NCC(c1ccc2c(c1)OCO2)N1CCOCC1 (stereo unspecified) | -0.84%
10 | NC1=NOC(=O)C1C1CCCCC1 (stereo unspecified) | -5.11%
11 | COc1ccc(N2CCN(CCNC(=O)c3nnc(Cc4c(F)cccc4Cl)o3)CC2)cc1 | 5.33%
12 | COc1cc(/C=C(\C#N)c2nc3ccccc3[nH]2)ccc1O | 31.3% (active)
13 | O=C(N/N=C/c1ccc(Br)o1)c1cncc(Br)c1 | 33.6% (active)
14 | CCc1ccc(C(=O)C(C)OC(=O)CN2C(=O)NC3(CCCC3)C2=O)cc1 (stereo unspecified) | 6.99%
15 | CC(=NNC(=O)c1ccncc1)c1ccc(Cl)c(Cl)c1 | 0.88%
16 | COc1ccc(/C=N/Nc2nc3ccccc3o2)cc1OC | 44.1% (active)
17 | Cc1cc(=O)oc2c3c(cc(OCC(=O)NCCC(=O)N[C@@H](C)C(=O)O)c12)OC(C)(C)CC3 | 15.1%
18 | Cc1cc(C)n(-c2nnc(C)n2NC(=O)c2cccc(Cl)c2)n1 | -3.66%
19 | Cc1c(O)c(C)c2c(c1O)C(=O)C[C@@H](c1ccccc1)O2 | 31% (active)
20 | CN(C)/C=C1\C=C(c2ccccc2)OC1=O | 17.7%
21 | CCCOc1cccc(C(=O)Nc2nnn(CCC)n2)c1 | 3.11%
22 | COc1ccc(CCn2c(NCCCN3CCOCC3)nc3c2c(=O)[nH]c(=O)n3C)cc1 | 2.26%
23 | COc1cccc(/C=C/C(=O)Nc2ccc3c(c2)OCCO3)c1 | 9.4%

Row | SMILES | inhibition
24 | CC(C(=O)N(C)CC(=O)Nc1ccccc1C(F)(F)F)N1C(=O)c2ccccc2C1=O (stereo unspecified) | -1.08%
25 | COc1cccc(N2CCN(c3ccc4nnc(CCC(=O)N5CCN(C)CC5)n4n3)CC2)c1 | -6.09%
26 | Cc1cc(NC(=O)/C=C/C(=O)N(c2ccccc2C)C(C(=O)NC2CCCC2)c2ccc(F)cc2)no1 (stereo unspecified) | 15.8%
27 | COc1cc(/C=C/C(=O)OCC(=O)N2CCOCC2)ccc1OCC#N | 5.68%
28 | CC(C)CC1C(=O)N(Cc2cn(Cc3ccco3)nn2)CCS(=O)(=O)N1Cc1ccc(-c2ccc(Cl)c(Cl)c2)cc1 (stereo unspecified) | -1.42%
29 | O=C(NCc1ccco1)/C(=C/c1ccco1)NC(=O)c1ccccc1 | -7.41%
30 | CC(=O)c1ccc(Nc2nc(C(N)c3ccccc3)cs2)cc1 (stereo unspecified) | 32% (active)
31 | O=C(COC(=O)/C=C/c1cn(-c2ccccc2)nc1-c1cccnc1)Nc1ccc(Cl)cc1Cl | -1.11%
32 | O=c1c(Cl)c(NCc2ccc(F)cc2Cl)cnn1C12CC3CC(CC(C3)C1)C2 | -9.45%
33 | Cn1c(=O)c2c(-c3cccc(Br)c3)c(C#N)c(N)nc2n(C)c1=O | 32.1% (active)
34 | O=C(Cc1ccsc1)N1CCN(S(=O)(=O)c2cc(C(F)(F)F)cc(C(F)(F)F)c2)CC1 | 6.47%
35 | Nc1ccccc1-c1nc2ccncc2[nH]1 | 17.8%
36 | N#C/C(C(=S)Nc1ccccc1)=C1/NN=C(N2CCOCC2)N1c1ccccc1 | 6.29%
37 | Cc1[nH]n(C)c(=O)c1N=Nc1ccc(S(C)(=O)=O)cc1 | 33.3% (active)
38 | Cn1c(SCC(=O)c2ccccc2)ncc(C(=O)Nc2ccc(F)cc2)c1=O | 2.1%
39 | Cc1ccc(C(=O)NNC(=O)c2cc3cc4ccccc4nc3s2)cc1 | 10.2%
40 | CCCCOc1ccc(Cl)cc1CSc1nncn1N | -8.67%
41 | Cc1csc(CN(C)C(=O)CC2C(=O)NCCN2CC(C)(C)C)n1 (stereo unspecified) | -0.64%
42 | Cn1c(NC(=O)c2ccccc2)nc2ccccc21 | 41.4% (active)
43 | Cc1ccccc1Nc1scc(-c2ccc(Br)cc2)[n+]1-c1ccccc1C | -1.89%
44 | CC(C(=O)NC1CCCCC1)N1C(=O)c2cccc3cccc1c23 (stereo unspecified) | 8.59%
45 | COc1cc(S(=O)(=O)N2CCN(C(=O)C3CC3)CC2)ccc1NC(C)=O | 7.35%
46 | Clc1cccc(-c2nc3nc4ccccc4nc3n2Cc2ccco2)c1 | 33.2% (active)

Row | SMILES | inhibition
47 | CC(C)[C@H](NC(=O)c1ccccc1F)C(=O)Nc1cccc(S(=O)(=O)N2CCOCC2)c1 | -3.11%
48 | Cn1c(=O)n(C)c2cc(CNc3ccc(N4CCOCC4)c(C(=O)O)c3)ccc21 | 8.39%
49 | CC(=O)Nc1ccc(S(=O)(=O)NCC(=O)OCC(=O)c2ccc[nH]2)cc1 | 4.57%
50 | CCN(C[C@H]1N[C@@](CC)(C(=O)OC)[C@H]2C(=O)N(C)C(=O)[C@@H]12)C(=O)Nc1ccc(F)cc1 | 0%
51 | COc1ccc(C(=O)Nc2ccc(C3(C#N)CCCC3)cc2)cc1OC | 9.36%
52 | Cc1csc(=O)n1CC(=O)Nc1ccc(S(C)(=O)=O)cc1 | -3.52%
53 | Oc1oc(-c2ccccc2Br)nc1/C=N/c1ccccn1 | 15.5%
54 | COc1ccc(Nc2cc(Sc3ccc(OC)cc3)ncn2)cc1 | -3.81%
55 | CC1(C)CC(=O)C2=C(C1)NCN(CCCN1CCOCC1)C2 | 6.39%
56 | O=C(ON=C1CCN(S(=O)(=O)c2ccccc2)CC1)c1ccc(Cl)cc1 | 4.57%
57 | CCOc1cc(/C=N/NC(=O)c2ccncc2)cc(Br)c1O | 0%
58 | CCCN(c1ccc(C)cc1)c1nc(=O)c2cccnc2s1 | 8.86%
59 | OCC(O)C1OCOC(C(O)CO)C1O (stereo unspecified) | 3.51%
60 | O=C(OCC(=O)N1CCCCCC1)c1cnc(Cl)c(Cl)c1 | -4.78%
61 | Cc1cc(OCCCC(=O)NCCN2C(=O)S/C(=C\c3cccnc3)C2=O)ccc1Cl | 11.2%
62 | O=C(O)CCn1cc(C=C2C(=O)NC(=S)NC2=O)c(-c2cccc(Br)c2)n1 | -11.4%
63 | COc1ccc(C(=O)N2CCN(c3ncccn3)CC2)cc1S(=O)(=O)N1CCOCC1 | 3.64%
64 | COc1cc2cc(C(=O)N/N=C/c3cccc(OC)c3OC)[nH]c2cc1OC | 53.6% (active)
65 | O=C(Nc1ccc(C(=O)O)cc1)/C(=C/c1ccc([N+](=O)[O-])cc1)NC(=O)c1ccccc1 | 32.9% (active)
66 | CC(=O)c1ccc(Nc2nc(C(N)c3ccccc3Cl)cs2)cc1 (stereo unspecified) | 29.2%
67 | CCn1c(NC(=O)c2ccccc2)c(-c2cccs2)c(=O)c2ccccc21 | 32% (active)
68 | COc1ccc(/C=N\NC(=O)c2sc(N)nc2C)cc1OC | 40.4% (active)
69 | CCOC(=O)c1sc(NC(=O)c2ccncc2)nc1C | 39.2% (active)

Row | SMILES | inhibition
70 | Cn1c(=O)cc(OCC(=O)N2CCN(c3ccccc3F)CC2)c2ccccc21 | 2.59%
71 | Cn1c(=NC(=O)c2cnccn2)sc2ccccc21 | 29.1%
72 | CCN(CC)c1ccc(C(=O)NNC(=O)CCc2nc3ccccc3c(=O)[nH]2)cc1 | 30.9% (active)
73 | COc1ccc(Cn2cc(CN3CCS(=O)(=O)N(Cc4ccc(-c5cccc(Cl)c5)cc4)C(C)C3=O)nn2)cc1 (stereo unspecified) | 12.3%
74 | COc1ccc(/C=C2\SC(=O)N(CCC(=O)NC3CCS(=O)(=O)C3)C2=O)cc1 (stereo unspecified) | 41% (active)
75 | CC(C)c1cc(C(=O)O)n[nH]1 | 8.57%
76 | Cc1c(NC(=O)C(=O)N/N=C/c2cccs2)c(=O)n(-c2ccccc2)n1C | 6.43%
77 | CCN(CC)c1ccc(/C=N/Nc2nc(C)cc(C)n2)c(O)c1 | 31.7% (active)
78 | CCOC(=O)c1ccccc1NC(=S)N1CCC(C(N)=O)CC1 | -2.65%
79 | C=CC(COCc1ccccc1)N(Cc1ccccc1)S(=O)(=O)c1ccccc1Br (stereo unspecified) | 9.24%
80 | CN1CCN(C(=O)c2ccc(-c3ccc(Br)cc3)o2)CC1 | 3.5%
81 | Cc1ccc(C)c(-n2ccnc2SCC(N)=O)c1 | -8.54%
82 | CN1CCN(c2ncc3c(n2)CC(c2ccccc2F)CC3=O)CC1 (stereo unspecified) | 4.15%
83 | CC1CCN(C(=O)c2ccc(S(=O)(=O)Cc3cc(F)ccc3F)c([N+](=O)[O-])c2)CC1 | 2.21%
84 | O=C1c2cccc3cccc(c23)C(=O)N1c1cccc(O)c1 | 24.8%
85 | Cc1c(C(=O)NCCCc2ccccc2)cccc1[N+](=O)[O-] | 10%
86 | COc1cc(/C=N\Nc2nc(-c3cccs3)c(NC(C)=O)s2)ccc1O | 34.8% (active)
87 | CCN(/N=C/c1ccc(N(C)C)cc1)c1nc2ccccc2[nH]1 | 31.3% (active)
88 | CC(C)N=C1CCCC1C(=S)SSC(=S)C1CCCC1=NC(C)C (stereo unspecified) | 32.4% (active)
89 | COc1ccccc1-n1c(O)c(C=NC2CC2)c(=O)[nH]c1=O | -4.18%
90 | COc1ccc(/C=N/Nc2nc(-c3ccc(C)cc3)c(C#N)c(=O)[nH]2)cc1 | 10%
91 | CCOC(=O)/C=c1\s/c(=C\c2ccccc2OC)c(=O)n1CC(=O)N1CCOCC1 | 33.3% (active)
